Unmarked numbers belong to inactive results.
system: Caenorhabditis elegans L1 (N2); test: survival and reproduction score of C. elegans L1 (0: 0-10 living worms, 1: 11-20, 2: 21-50, 3: >50, 4: overgrown) (score 0-4); higher = more worms, less nematicidal, active = 1 or less; extreme values may be limits of the assay; settings: 60 µM; 6 days; temperature: 20 °C
Method: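 DODA library (846 commercial 1,3,4- and 1,2,4-oxadiazole compounds plus commercial nematicide controls) screened at a single dose of 60 µM (0.6% DMSO) in 96-well plates, two biological replicates. Read-outs: C. elegans N2 L1 survival/reproduction score at day 6, 20 °C (0: 0-10 worms, 1: 11-20, 2: 21-50, 3: >50, 4: overgrown/starved). C. elegans daf-2 dauer, D. dipsaci and M. hapla J2 mobility at day 5, 20 °C, and P. penetrans mobility at day 5, 20 °C, each relative to DMSO controls. M. hapla egg hatching at day 12, 25 °C, relative to the mean of 8 DMSO wells on the same plate.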

Point of comparison: `O=C(CSc1nnc(-c2cccc3ccccc23)o1)c1ccc(F)cc1`, “survival and reproduction score” value 4. Against it:
- Cc1ccc(C(=O)Nc2ccccc2-c2nc(-c3cccnc3)no2)cc1C — the same, 4
- Cc1cccc(-c2noc(-c3cc(Cl)ccc3Cl)n2)c1 — lower, 2
- Cc1cccc(-c2noc(-c3ccccc3F)n2)c1 — the same, 4
- CSc1ccccc1-c1nc(-c2cccnc2)no1 — the same, 4
- c1ccc(-c2nnc(SCc3cccnc3)o2)cc1 — the same, 4
- O=C(CSc1nnc(-c2cccnc2)o1)c1ccc2ccccc2c1 — the same, 4
- O=C(CSc1nnc(-c2ccc(Br)cc2)o1)Nc1ccc2ccccc2c1 — the same, 4
- COc1nc(-c2ccccc2)ccc1-c1noc(C(C)C)n1 — the same, 4
- CCc1ccc(NC(=O)CSc2nnc(-c3ccc(Cl)cc3Cl)o2)cc1 — the same, 4
- c1ccc(-c2noc(COc3ccc4c(c3)CCCC4)n2)cc1 — the same, 4
- Ic1ccc(CSc2nnc(-c3ccco3)o2)cc1 — lower, 3.5
- Clc1ccc(-c2noc(COc3ccc4c(c3)OCO4)n2)cc1 — the same, 4
- O=C(Nc1ccccc1-c1nc(-c2cccnc2)no1)c1cccc(Cl)c1 — the same, 4
- Cc1ccc(OCc2nc(-c3ccc(F)cc3)no2)cc1C — the same, 4
- Cc1ccc(-c2noc(COc3cccc(C)c3)n2)cc1 — the same, 4
- CCOc1ccc(NC(=O)CSc2nnc(-c3ccncc3)o2)cc1 — the same, 4
- Clc1cc(Br)ccc1OCc1nc(-c2ccccn2)no1 — the same, 4
- COc1nc(C)ccc1-c1noc(-c2ccccc2Cl)n1 — the same, 4
- CC1CCN(C(=O)CSc2nnc(-c3cccc(Cl)c3)o2)CC1 — the same, 4
- Cc1ccccc1-c1noc(-c2ccccc2C(=O)NCc2ccccc2)n1 — the same, 4
- c1ccc(-c2noc(COc3cccc4ccccc34)n2)nc1 — the same, 4
- Cc1cccc(-c2noc(-c3ccc(F)cc3)n2)c1 — lower, 2
- COc1ccc(-c2nnc(SCC(=O)Nc3ccc(Br)cc3C(C)C)o2)cc1 — the same, 4
- O=C(CSc1nnc(-c2ccccc2Cl)o1)NCc1ccccc1 — the same, 4
- CCOc1ccccc1-c1nc(-c2ccc(Cl)cc2)no1 — the same, 4
- COc1ccc(-c2noc(C34CC5CC(CC(C5)C3)C4)n2)cc1 — the same, 4
- Cc1ccc(OC(C)c2nc(-c3cccnc3)no2)cc1 (stereo not given) — the same, 4
- Brc1ccc(-c2nc(-c3ccc4c(c3)OCO4)no2)cc1 — the same, 4
- Cc1cccc(OC(C)c2nc(-c3ccncc3)no2)c1 (stereo not given) — the same, 4
- Cc1ccc(OCc2nc(-c3ccc(Br)o3)no2)cc1C — the same, 4
- CCN(CC)C(=O)CSc1nnc(-c2cccc(Cl)c2)o1 — the same, 4
- COc1ccccc1-c1nc(-c2ccccc2)no1 — the same, 4
- Cc1ccccc1-c1nc(-c2cccc(NC(=O)c3cccs3)c2)no1 — the same, 4
- COc1nc(-c2ccc(Cl)cc2)ccc1-c1noc(-c2ccncc2)n1 — the same, 4
- COc1ccc(Cl)cc1-c1noc(-c2ccc(Cl)cc2)n1 — the same, 4

In the case of `Brc1ccc(-c2noc(CSc3ccccc3)n2)cc1`, the “survival and reproduction score” value is reported as 0 (active).
In the case of `COc1cccc(-c2noc(-c3ccc(C)cc3)n2)c1`, the “survival and reproduction score” value is reported as 0 (active).
In the case of `C#CCOc1ccc(-c2nc(-c3ccccc3)no2)cc1`, the “survival and reproduction score” value is reported as 0 (active).
For `CCCc1nnc(CSc2nnc(-c3ccc(Cl)cc3)o2)o1`, the “survival and reproduction score” value was 1 (active).
